Screening data from PubChem.
Beta apoptosis = beta cell apoptosis inhibition; INS-1E cytokine-induced death, ATP luminescence, 48 h; percent of positive-control rescue, neutral wells zero; protection from apoptosis, % (test concentration not listed); 300,000 compounds, 0.8% hits; AID 435005;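 active = Every replicate reaches about 75%, or at least half do and their mean reaches it too, limit read from the data; inconclusive = At least half of replicates reach the limit but their mean does not; inactive = Under half of replicates reach the limit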;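 note: 0% = cytokine-treated negative control wells and 100% = positive control rescue; higher means more ATP so stronger rescue from cytokine killing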
CSC inhib = blocks cancer stem cells; cancer stem cell-like cells viability, luminescence; inhibition, % at 7.5 µM; 300,000 compounds, 1.1% hits; in the data active = inhibition above about 75%; inconclusive = no clear call, values can overlap the other calls; tested in HMLE shEcad cells
MPTP inh = blocks calcium-induced mitochondrial swelling; 360,000 compounds, 1.4% hits; AID 602449; inhibition, % at 10 µM; isolated mouse mitochondria, Ca2+ swelling absorbance, 30 min;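 active = inhibition of 50% or more, scaled per plate between neutral and stimulator controls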;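 note: 0% = DMSO wells given calcium and 100% = 1 mM EGTA wells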
NR3A LBD binder = modulates the human NR3A ligand-binding domain; 340,000 compounds, 2.5% hits; Tm shift relative to glycine control, % at 25 µM; NR3A LBD differential scanning fluorimetry, Tm shift; 0% = protein alone, 100% = glycine-bound protein;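 active = melting temperature shift of at least 10% of the positive control shift, at one fixed dose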
SKKanGAS inh = inhibitors of SKKanGAS S. pyogenes growth in kanamycin (SK-promoter or general growth effect); 300,000 compounds, 1.3% hits; BacTiter-Glo, 6 h; inhibition, % at 7.5 µM;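 active = mean replicate score, as percent of positive control median, at least 50; inconclusive = mean below 50 but one replicate at or above 50; inactive = mean and every replicate below 50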;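 note: strain carries kanamycin resistance gene driven by streptokinase promoter and grows in 40 µg/ml kanamycin; loss of luminescence reflects streptokinase promoter inhibition or plain growth inhibition; 0% = median of DMSO wells and 100% = positive control at its reference dose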
Mdm2 MdmX PPI = human Mdm2/MdmX binding inhibition. SaOS-2 split-luciferase Mdm2/MdmX complementation, luminescence. inhibition, % at 8 µM. 330,000 compounds, 3% hits. AID 485346;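 active = inhibition of at least 50% at 8 µM in the primary screen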
Target sequence (O15151 whole entry, looked up): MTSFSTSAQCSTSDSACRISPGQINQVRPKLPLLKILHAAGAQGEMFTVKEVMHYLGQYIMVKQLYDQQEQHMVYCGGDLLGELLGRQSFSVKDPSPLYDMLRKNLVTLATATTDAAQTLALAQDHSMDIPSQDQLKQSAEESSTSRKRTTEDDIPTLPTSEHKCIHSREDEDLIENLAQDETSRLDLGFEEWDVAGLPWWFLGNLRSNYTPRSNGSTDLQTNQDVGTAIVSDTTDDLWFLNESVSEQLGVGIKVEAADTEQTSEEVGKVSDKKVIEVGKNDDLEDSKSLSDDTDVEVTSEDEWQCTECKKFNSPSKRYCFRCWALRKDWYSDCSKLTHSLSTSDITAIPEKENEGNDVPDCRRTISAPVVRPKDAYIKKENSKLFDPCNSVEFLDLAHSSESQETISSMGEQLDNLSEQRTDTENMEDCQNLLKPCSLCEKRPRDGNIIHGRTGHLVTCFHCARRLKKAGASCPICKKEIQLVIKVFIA
Target sequence (Q00987 whole entry, looked up): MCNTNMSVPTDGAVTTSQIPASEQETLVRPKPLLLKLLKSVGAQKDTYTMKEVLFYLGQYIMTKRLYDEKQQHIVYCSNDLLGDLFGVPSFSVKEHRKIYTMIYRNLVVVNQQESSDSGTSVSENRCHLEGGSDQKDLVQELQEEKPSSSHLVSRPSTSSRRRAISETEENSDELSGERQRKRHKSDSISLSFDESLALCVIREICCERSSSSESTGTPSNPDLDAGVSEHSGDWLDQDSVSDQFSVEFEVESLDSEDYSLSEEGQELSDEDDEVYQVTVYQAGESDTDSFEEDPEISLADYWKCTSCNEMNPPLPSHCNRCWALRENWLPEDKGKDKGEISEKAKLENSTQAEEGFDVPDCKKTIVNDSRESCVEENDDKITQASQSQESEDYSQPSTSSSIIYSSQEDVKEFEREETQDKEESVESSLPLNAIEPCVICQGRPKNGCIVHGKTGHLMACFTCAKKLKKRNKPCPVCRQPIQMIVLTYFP
Mdm2-MdmX conf = confirmation of human Mdm2/MdmX interaction inhibitors; shares compounds with Mdm2 MdmX PPI; Mdm2-MdmX binding, luminescent assay; inhibition, % at 8 µM; 10,000 compounds, 55% hits; in the data active = inhibition above about 40%
FLuc counter = counter-screen for Mdm2/MdmX inhibitors: full-length luciferase | shares compounds with Mdm2 MdmX PPI | SaOS-2 full-length luciferase counterscreen, luminescence | inhibition, % at 8 µM | 6,200 compounds, 77% hits;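 active = mean inhibition at 8 µM reaching about 37%, which flags the compound as non-specific, limit read from the data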;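 note: p53-null SaOS-2 cells with luciferase driven by a doxycycline-inducible promoter; compound on cells about two nights before reading with doxycycline added after day one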
Starred values were filed as active, the others as inactive; u = inconclusive; x = no result shown. Only some compounds are listed: those with a hit (about 6.9% of all), similar ones and a draw of the others.

SMILES	Beta apoptosis	CSC inhib	MPTP inh	NR3A LBD binder	SKKanGAS inh	Mdm2 MdmX PPI	Mdm2-MdmX conf	FLuc counter
Cc1ccc(/C=C/C(=O)c2ccccc(=O)c2O)c(C)c1	70	2	4	-10	58*	67*	61*	19
COCOc1ccc(/C=C/C(=O)c2c(OCOC)cc(OCOC)c(CC=C(C)C)c2O)cc1OCOC	-3	-5	4	-6	13	32	x	x
C[C@@]12C(=O)Nc3ccc(F)cc3C(=O)N1[C@H]1c3cc(Cl)ccc3OC[C@@H]1[C@@H]2c1ccccc1	16	57	1	-3	x	56*	34	x
O=C(ONC1=NCCCCC1)c1ccc(Cl)cc1	1	7	0	0	-7	70*	19	x
CC(C)[C@H](NC(=O)c1ccc(Cl)c([N+](=O)[O-])c1)C(=O)NCc1ccc(F)cc1	-9	-3	2	-9	1	13	x	x
O=C(Cc1coc2ccc3ccccc3c12)Nc1nnc(C2CC2)s1	-3	-2	-1	-9	15	74*	83*	38*
Nc1nc(Cl)nc2ccc(Br)cc12	-1	4	4	-1	-5	43	x	x
Cc1cc(C(=O)COC(=O)c2ccccc2O)c(C)n1Cc1cccs1	8	5	-1	0	7	97*	94*	21
COCCNC(=O)Cn1nc(C)c([N+](=O)[O-])c1C	-3	6	0	-1	-19	-1	x	x
COc1ccc(C2C3=C(Nc4ncnn42)c2ccccc2CC3)cc1OC (centres undefined)	0	16	x	x	3	37	x	x
CC(C)C[C@@H](COCc1cccc(C(F)(F)F)c1)N1CCN(C(=O)c2ccc(C(F)(F)F)cc2)CCC1=O	x	x	0	x	x	x	x	x
CCOC(=O)C1CCCN(C(=S)NC(=O)c2cc(Br)ccc2Cl)C1 (centres undefined)	x	x	-1	0	x	-6	x	x
NS(=O)(=O)c1ccc(NC(=O)c2ccc(F)cc2F)c(NC(=O)c2ccc(F)cc2F)c1	-1	8	-1	1	-3	-1	x	x
CCN(CC)CCSc1nc2ccccc2c(=S)n1-c1ccccc1	16	19	x	1	-7	51*	34	94*
O=C(/C=C/c1ccc(Cl)cc1)NC(=S)Nc1ccc(N2CCOCC2)c(Cl)c1	-2	45	10	5	28	86*	44*	91*
O=C(Nc1nnc(-c2ccc3c(c2)CCCC3)o1)c1ccccc1	7	92*	2	-7	94*	57*	66*	47*
CCCNC(=O)c1ccc2c(=O)c(O)c(-c3ccc(F)cc3)[nH]c2c1	14	4	4	-1	2	69*	19	x
O=CC1=C(c2ccccc2)Oc2ccccc2O1	52	62	0	-1	8	57*	8	x
CC1Cc2ccccc2N1c1ncnc2nc[nH]c12 (centres undefined)	2	-1	1	0	-3	53*	49*	75*
Clc1cc(Br)ccc1OCCCNCc1ccccc1	7	37	4	1	9	55*	11	x
Cc1cc(N(C)/N=C/c2ccccc2O)nc(-c2ccccc2O)n1	-2	x	3	-6	14	21	x	x
CCN(CC)CCCCN1c2ccccc2Sc2ccccc21	0	-6	-2	-3	4	59*	16	x
C/C(=N\NC(=O)c1cc(-c2cccnc2)nc2ccccc12)c1ccccc1O	86*	x	0	-7	31	63*	51*	39*
COc1cc(OC)c2c(-c3cccc(-c4ccc(C(F)(F)F)cc4)c3)cc(=O)oc2c1	x	x	1	0	x	44	x	x
Cc1cc(Cl)c(S(N)(=O)=O)cc1OCC(=O)NC1CCCCC1	-5	4	1	0	3	-3	x	x
SMILES	Beta apoptosis	CSC inhib	MPTP inh	NR3A LBD binder	SKKanGAS inh	Mdm2 MdmX PPI	Mdm2-MdmX conf	FLuc counter
CCCCCCCCCCCCCCCC[N+](C)(C)CCl	x	x	17	-1	x	x	x	x
CN(CCc1ccccc1)C(C(=O)Nc1ccc2c(c1)OCCO2)C1CC1 (centres undefined)	x	x	-2	x	x	x	x	x
CCOC(=O)Cn1c(-c2ccccc2)nc2ccccc2c1=O	-5	-1	0	1	-14	0	x	x
Cc1ccc(C(=O)N/C(=C\c2ccc(-c3cccc([N+](=O)[O-])c3)o2)C(=O)NCCCN2CCOCC2)cc1	10	13	-2	6	2	51*	14	x
Cc1cccc(C)c1Oc1nc(-c2ccccc2)ncc1S(=O)(=O)c1ccccc1	7	33	4	10	51*	52*	3	x
c1ccc(OCCCCn2cnc3ccccc32)cc1	3	-8	0	4	17	18	x	x
CCc1nc2ccc(C(=O)N3CCN(C(C)=O)CC3)cn2c1N(C=O)Cc1ccc(OC)cc1	x	x	0	x	x	x	x	x
S=c1nc(NCCc2ccccc2Cl)c2ccccc2[nH]1	18	-2	2	-24	17	-1	x	x
Cc1ccc(S(=O)(=O)N(CC(=O)N/N=C/c2cccc(Cl)c2)c2cccc3cccnc23)cc1	41	-7	1	-7	-3	66*	23	x
C1=CC2=NC34CCCCC3CC3=C(CCCC3)N4C2=CC1=NC1CCCCC1 (centres undefined)	-2	-4	14	-2	2	100*	78*	38*
CC(=O)N1CCN(C(=O)c2ccc(NS(=O)(=O)c3cc(C)ccc3C)cc2)CC1	x	55	-1	-3	-3	22	x	x
O=C(c1ccco1)N(Cc1ccc2c(c1)OCO2)Cc1cc2cc3c(cc2[nH]c1=O)OCO3	0	-9	2	-1	4	60*	16	x
Cc1c(C(=O)NCc2cccnc2)oc2ccc(S(=O)(=O)N3CC(C)CC(C)C3)cc12 (centres undefined)	6	-9	-1	2	1	19	x	x
Cc1cccc(C)c1NC(=O)CN(C)C(=O)c1ccccc1Sc1ccccc1C#N	0	x	-2	0	x	-13	x	x
CCN(CC)CCN(C(=O)c1cc2ccccc2cc1OC)c1nc2ccc(OC)cc2s1	6	34	-1	3	-5	51*	25	x
CCN(CC)Cc1c(O)ccc2c1O/C(=C\C=C\c1ccccc1)C2=O	105*	109*	3	0	-7	98*	71*	25
COc1ccc(-c2cc(C(=O)N(C)CC(=O)Nc3cccc(F)c3)c3ccccc3n2)cc1	0	12	-1	10	24	30	x	x
Cc1cc2c(nn1)CCc1c-2no[n+]1[O-]	-2	-14	1	1	6	-2	x	x
